Screening results as filed in PubChem BioAssay.
Most compounds without a hit are left out; they make up all but 1.4% or so of the library.
ugtP null kill = growth inhibition of ugtP-null S. aureus, primary screen, RN4220 ugtP deletion, OD600. 16 h. AID 1259309, 2017. growth inhibition, % (concentration not given with the values). 0.54% of 330,000 active; in the data active = growth inhibition above about 68%
CCHFV vOTU inh = CCHFV vOTU protease inhibitors, primary screen, biochemical, Pep-AMC substrate, fluorescence | Crimean-Congo hemorrhagic fever virus L polyprotein viral ovarian tumor (vOTU) protease … | inhibition, % at 11.5 µM | 0.55% of 370,000 active | AID 651958, 2012; in the data active = inhibition above about 30%
Mtb hypoxia rep = PubChem AID 1159583. M. tuberculosis hypoxia-regulated fluorescent reporter, fluorescence. fluorescence inhibition, % (concentration not given with the values). 0.1% of 300,000 active; in the data active = fluorescence inhibition mostly above about 23%, no sharp cut-off; inactive = mostly below about 17%
RN4220 kill = growth inhibition of S. aureus RN4220, primary screen, OD600; 0.33% of 330,000 active; inhibition, % (concentration not given with the values); 16 h; AID 1259311, 2017; in the data active = inhibition above about 85%
SSB-PriA inh = inhibitors of Klebsiella pneumoniae PriA binding to SSB C-terminal tail, primary screen, biochemical, AlphaScreen; PriA–SSB C-terminal tail interaction (Klebsiella pneumoniae); inhibition, % at 33 µM; AlphaScreen SSBct-PriA binding, biotinylated peptide; AID 1272365, 2023; 0.6% of 430,000 active; in the data active = inhibition mostly above about 37%, no sharp cut-off; inactive = mostly below about 20%
Numbers stand for hits.

How did COC(=O)N1CCc2c(sc(NC(=O)C3=COCCO3)c2C#N)C1 do in these assays?
ugtP null kill: inactive; CCHFV vOTU inh: inactive; Mtb hypoxia rep: inactive; RN4220 kill: inactive; SSB-PriA inh: inactive

Results for Cc1[nH]c2ccccc2c1/C=N/NC(=S)NC(C)C ?
CCHFV vOTU inh: inactive

What do the screens show for `O=C(COC(=O)Cc1ccccc1)Nc1nnc(-c2ccccc2)o1`?
ugtP null kill: inactive; CCHFV vOTU inh: inactive; Mtb hypoxia rep: inactive; RN4220 kill: inactive; SSB-PriA inh: inactive

Results for O=C(NC(Nc1nc2ccc([N+](=O)[O-])cc2s1)(C(F)(F)F)C(F)(F)F)c1ccccc1Cl ?
ugtP null kill: 98.5; CCHFV vOTU inh: inactive; Mtb hypoxia rep: inactive; RN4220 kill: 100.0; SSB-PriA inh: inactive

How did Cc1ccccc1N=C1NN=C(c2ccccc2F)CS1 do in these assays?
ugtP null kill: inactive; CCHFV vOTU inh: inactive; Mtb hypoxia rep: inactive; RN4220 kill: inactive; SSB-PriA inh: 39.2

How did c1ccc(-c2ccnc(-c3ccccn3)n2)nc1 do in these assays?
SSB-PriA inh: 145.5

What do the screens show for `CCCCCCCCN1C(=O)[C@@H](CC(=O)N2CCCC2)C[C@@]2(C(=O)OC)C1=C[C@H](C(C)C)O[C@@H]2C1CC1`?
CCHFV vOTU inh: inactive

What do the screens show for `COc1ccc2c(c1)oc(=O)c1ccccc12`?
ugtP null kill: inactive; CCHFV vOTU inh: inactive; RN4220 kill: inactive; SSB-PriA inh: inactive

What do the screens show for `O=[N+]([O-])c1cc(Cl)ccc1Nc1ccc(O)cc1`?
SSB-PriA inh: 103

Results for CC(C)Cn1c(=O)c(C(=O)Nc2cnccn2)c(O)c2ccccc21 ?
ugtP null kill: inactive; CCHFV vOTU inh: inactive; Mtb hypoxia rep: inactive; RN4220 kill: inactive; SSB-PriA inh: inactive

What do the screens show for `CCN(C(=O)CSc1nccc(=O)[nH]1)C1CCCCC1`?
ugtP null kill: inactive; CCHFV vOTU inh: inactive; Mtb hypoxia rep: inactive; RN4220 kill: inactive; SSB-PriA inh: inactive

What do the screens show for `CCCC(C)C(=O)Nc1nc(C)c(-c2csc(Nc3cc(OC)ccc3OC)n2)s1` (centres undefined)?
ugtP null kill: inactive; CCHFV vOTU inh: inactive; Mtb hypoxia rep: inactive; RN4220 kill: inactive; SSB-PriA inh: 47

What do the screens show for `CN(C)c1cc2c3ccccc3n(C)c2cc1N`?
ugtP null kill: inactive; CCHFV vOTU inh: inactive; Mtb hypoxia rep: inactive; RN4220 kill: inactive; SSB-PriA inh: 66.2

What do the screens show for `O=S(=O)(NCc1cncc(-c2ccsc2)c1)c1ccc(OC(F)(F)F)cc1`?
SSB-PriA inh: inactive

How did C[C@H]1CCCN(S(=O)(=O)c2ccc(C(=O)Nc3nnc(Cc4cccs4)o3)cc2)C1 do in these assays?
SSB-PriA inh: 91.0

Results for CNCC(Cc1ccccc1)NCC(CC1CCCCC1)NCCCc1ccccc1 (centres undefined) ?
ugtP null kill: inactive; RN4220 kill: 85

Results for Cc1ccc([C@H](O)c2cccnc2)o1 ?
SSB-PriA inh: inactive

Results for Cc1ccc(C=Nn2c(-c3ccccn3)n[nH]c2=S)o1 ?
ugtP null kill: inactive; Mtb hypoxia rep: inactive; RN4220 kill: inactive; SSB-PriA inh: 71.9

What do the screens show for `O=S(=O)(O)Sc1ccccc1`?
CCHFV vOTU inh: inactive

Results for CCCn1c(=O)c(C(=O)Nc2ccccc2)c(O)c2ccccc21 ?
ugtP null kill: inactive; CCHFV vOTU inh: inactive; RN4220 kill: inactive; SSB-PriA inh: inactive

How did COc1ccccc1-n1cc(-c2ccccc2)c2c(=S)nc[nH]c21 do in these assays?
ugtP null kill: inactive; CCHFV vOTU inh: inactive; Mtb hypoxia rep: inactive; RN4220 kill: inactive; SSB-PriA inh: 41

What do the screens show for `COc1cc(C=NNC(=S)NC2CC3C=CC2C3)cc(OC)c1OC` (centres undefined)?
ugtP null kill: inactive; Mtb hypoxia rep: inactive; RN4220 kill: inactive; SSB-PriA inh: inactive

What do the screens show for `N=c1c2c(n(Cc3ccc([N+](=O)[O-])cc3)c3c1CCC3)CCCC2`?
ugtP null kill: inactive; CCHFV vOTU inh: inactive; Mtb hypoxia rep: inactive; RN4220 kill: inactive; SSB-PriA inh: inactive

Results for Oc1cc2c(cc1CN1CCc3ccccc3C1)OCO2 ?
ugtP null kill: inactive; CCHFV vOTU inh: inactive; Mtb hypoxia rep: inactive; RN4220 kill: inactive; SSB-PriA inh: inactive

What do the screens show for `CCOc1ccc2oc(C(=O)OCC(=O)NCc3ccc(OC)cc3)c(C)c2c1`?
ugtP null kill: inactive; CCHFV vOTU inh: inactive; Mtb hypoxia rep: 32.4; RN4220 kill: inactive; SSB-PriA inh: inactive

What do the screens show for `O=C(Cn1sc2ccccc2c1=O)NC12CC3CC(CC(C3)C1)C2`?
ugtP null kill: 100.6; RN4220 kill: 105.9; SSB-PriA inh: inactive

What do the screens show for `CCN(CC)c1cc(Cl)c2nonc2c1N`?
ugtP null kill: inactive; CCHFV vOTU inh: inactive; Mtb hypoxia rep: inactive; RN4220 kill: inactive; SSB-PriA inh: inactive

Results for O=[N+]([O-])c1cc(F)c(N2CCc3ccccc3C2)cc1N1CCCC1 ?
SSB-PriA inh: inactive

How did c1ccc(-c2cccc(-c3ccccn3)n2)nc1 do in these assays?
ugtP null kill: inactive; Mtb hypoxia rep: inactive; RN4220 kill: inactive; SSB-PriA inh: 104.3
